Screening data deposited in PubChem by SRMLSC.
DPM-DC inhibit = S. pneumoniae DPM-DC inhibition. AID 556. actives 0.49% (n = 65,000). calls only at 10 µM. purified DPM-DC, PK/LDH coupled NADH fluorescence;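 active = the 320 compounds with the highest percent inhibition in the single-dose primary screen, excluding strongly autofluorescent ones, cut at about 32% in these data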;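 also: kinetic rate of NADH fluorescence loss reporting ADP formed by the decarboxylase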
MK inhibit = inhibitors of Streptococcus pneumoniae mevalonate kinase. inhibition, % at 10 µM. actives 0.48% (n = 65,000). AID 555. purified MK, PK/LDH-coupled NADH absorbance 340 nm;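 active = ranked among the strongest by inhibition in the single 10 µM screen, a fixed top-ranked set picked for dose follow-up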
Fluor 339 460 = intrinsic fluorescence of library compounds, ex339/em460 – biochemical, MLSMR library, data from DPM-DC assay, artefact control, profiling panel; fluorescence fold increase at 10 µM; actives 5.5% (n = 65,000); compound autofluorescence, ex339/em460 nm, NADH buffer; active compounds read high; 1 = no-compound wells, NADH background; AID 709;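 active = at 10 µM, mean starting fluorescence two-fold or more over control wells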;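 also: signal is the first read of a kinetic run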
NADH enzymes = blocks coupling enzymes of NAD/NADH assays | coupled PK/LDH NADH assays, four targets | IC50, µM (doses to about 10 µM) | actives 0.02% (n = 65,000) | AID 774;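 active = single-dose screening hits from any of four coupled enzyme assays that gave an IC50 when retested across doses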;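 also: the DPM-DC format reads NADH fluorescence rather than 340 nm absorbance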
A340 absorber = compounds absorbing at 340 nm; AID 708; compound absorbance at 340 nm, fold over control; 65,000 tested, under 10 active; fold change at 10 µM;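 active = at 10 µM dose, initial 340 nm absorbance at least 2 fold that of control wells; inactive = change under 2 fold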;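 also: initial absorbance extrapolated from kinetic A340 decline of NADH oxidation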
PMK inhibit = blocks S. pneumoniae phosphomevalonate kinase; purified PMK, PK/LDH-coupled NADH absorbance 340 nm; inhibition, % at 10 µM; actives 0.49% (n = 65,000); AID 539;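 active = top-ranked compounds by inhibition in the single 10 µM screen, taking a fixed number of the strongest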
Hits are given with their value; i = inactive; nt = no result given; + = active, no number; [ ] = another dose, or the depositor's remark. Sampled rows, rich in hits. Any-hit rate of the full collection: about 6.8%.

SMILES | DPM-DC inhibit | MK inhibit | Fluor 339 460 | NADH enzymes | A340 absorber | PMK inhibit
O=C(c1ccc2nc3ccc(Cl)cc3c(=O)n2c1)N1CCC2(CC1)OCCO2 | nt | i | 3.3 | i | i | i
CCCCn1c(NC(=O)c2ccco2)c(C(=O)OCC)c2nc3ccccc3nc21 | nt | i | 3.8 | i | i | i
O=C(c1ccc2nc(-c3ccco3)c(-c3ccco3)nc2c1)N1CCC2(CC1)OCCO2 | i | i | i | i | i | i
CC(C)CCOC(=O)c1c(N)n(CC2CCCO2)c2nc3ccccc3nc12 (stereo not drawn) | nt | i | 3.9 | i | i | i
Nc1c(C(=O)OC2CCCCC2)c2nc3ccccc3nc2n1CC1CCCO1 (stereo not drawn) | nt | i | 3.6 | i | i | i
CC(C)OC(=O)c1c(N)n(CC2CCCO2)c2nc3ccccc3nc12 (stereo not drawn) | nt | i | 3 | i | i | i
Cc1nc2c(c(C)nn2-c2ccccc2)c(C)c1CCC(=O)N1CCC2(CC1)OCCO2 | i | i | 3.6 | i | i | i
O=C1CCCC2C3CCCN4CCCC(CN12)C34 (stereo not drawn) | i | i | i | i | i | i
CC1=C(C(=O)N2CCC3(CC2)OCCO3)C2(CCC(C)CC2)OC1=O (stereo not drawn) | i | i | i | i | i | i
COc1ccccc1N1CCN(Cc2cccc(OC)c2O)CC1 | i | i | i | i | i | i
CCn1c(C(=O)N2CCC(C(=O)N3CCC4(CC3)OCCO4)CC2)cc2sccc21 | i | i | i | i | i | i
CC(C)[C@H]1C(=O)N2CCC[C@H]2[C@]2(O)O[C@](NC(=O)[C@@H]3C=C4c5cccc6[nH]cc(c56)C[C@H]4N(C)C3)(C(C)C)C(=O)N12 | i | i | 2.4 | i | i | i
CN(C)[C@@H]1C(=O)C(C(N)=O)=C(O)[C@@]2(O)C(=O)C3=C(O)c4c(O)cccc4[C@@](C)(O)[C@H]3[C@H](O)[C@@H]12 | +[fluoresces] | i | i | 125µM[fluoresces] | i | i
CN(C)P1(N(C)C)=Nc2c(c(N)nn2C)C(c2ccccc2)=N1 | i | i | i | i | i | i
COC(=O)C(C)Oc1cc(C)cc2oc(=O)c3c(c12)CCCC3 (stereo not drawn) | nt | i | 3.7 | i | i | i
CCOC(=O)c1c(N)n(Cc2ccco2)c2nc3ccccc3nc12 | nt | i | 2.2 | i | i | i
COC(=O)CC1=C(C(=O)OC)C2(C(=O)N(C)c3ccccc32)C(C#N)=C(N)O1 (stereo not drawn) | i | i | i | i | i | i
CCCCOCCCn1c(N)c(C(=O)OCCOC)c2nc3ccccc3nc21 | nt | i | 2.3 | i | i | i
COCCOC(=O)c1c(N)n(Cc2ccccc2)c2nc3ccccc3nc12 | nt | i | 3.9 | i | i | i
COc1ccccc1N1CCN(Cc2ccccc2F)CC1 | i | 51 | i | i | i | i
CCn1nc(-c2cccs2)nc2c(=O)n(C)c(=O)nc1-2 | + | 63 | i | 8.4µM | i | i
COCC(C)OC(=O)c1c(N)n(Cc2ccco2)c2nc3ccccc3nc12 (stereo not drawn) | nt | i | 2.3 | i | i | i
Cc1ccc2c(c1)C(c1ccccc1)NCC(=O)N2 (stereo not drawn) | i | i | i | i | i | i
Cc1nc2cc(-c3cccc(F)c3)nn2c(C)c1CCC(=O)N1CCC2(CC1)OCCO2 | i | i | 2.3 | i | i | i
NCC1(CC(=O)O)CCCCC1 | i | i | i | i | i | i
SMILES | DPM-DC inhibit | MK inhibit | Fluor 339 460 | NADH enzymes | A340 absorber | PMK inhibit
CCC(=O)N1c2ccc(S(=O)(=O)CCC(=O)N3CCC4(CC3)OCCO4)cc2CC1C (stereo not drawn) | i | i | i | i | i | i
Cc1nc2c(-c3ccccc3)c(C)nn2c(C)c1CCC(=O)N1CCC2(CC1)OCCO2 | i | i | i | i | i | i
O=C(CN1CC(c2ccccc2)CC1=O)Nc1ccccc1 (stereo not drawn) | i | i | i | i | i | i
COc1ccccc1N1CCN(Cc2ccccc2Cl)CC1 | i | 49 | i | i | i | i
COCCCn1c(N)c(C(=O)NCCC(C)C)c2nc3ccccc3nc21 | nt | i | 3.7 | i | i | i
COc1cc2[nH]c(=O)n(-c3ccccc3)c(=O)c2cc1OC | nt | i | 2.1 | i | i | i
CC(C)Cc1[nH]c(=O)c(C#N)c2c1CCC2 | nt | i | 2.3 | i | i | i
COc1cc2[nH]c(=O)n(-c3cccc(Cl)c3)c(=O)c2cc1OC | i | i | i | i | i | i
CC(C)C1(C)N=C(c2nc3ccccc3cc2C(=O)O)NC1=O (stereo not drawn) | i | i | i | i | i | i
CCOC(=O)C(C)Oc1cc(C)cc2oc(=O)c3c(c12)CCCC3 (stereo not drawn) | nt | i | 2.1 | i | i | i
O=C(Cn1ncc2ccsc2c1=O)N1CCC2(CC1)OCCO2 | i | i | i | i | i | i
COc1ccc(Cn2c(N)c(C(=O)NCc3ccco3)c3nc4ccccc4nc32)cc1 | nt | i | 4.9 | i | i | i
CCCC12CN3CN(C1)CC(CCC)(C3)C2O (stereo not drawn) | i | i | i | i | i | i
O=P(OCC(F)(F)C(F)F)(N1CCOCC1)N1CCOCC1 | i | i | i | i | i | i
CCCCN=Cc1c(O)n(-c2c(C)cc(C)cc2C)c(=O)[nH]c1=O | i | i | i | i | i | i
CC(=O)N1CCC2(CC1)CC(=O)c1cc(OCC(=O)N3CCN(C)CC3)ccc1O2 | nt | i | 5.1 | i | i | i
Nc1c(C(=O)NCc2ccco2)c2nc3ccccc3nc2n1Cc1ccc(F)cc1 | nt | i | 2.2 | i | i | i
COC(=O)C(C)Oc1cc(C)cc2oc(=O)c3c(c12)CCC3 (stereo not drawn) | nt | i | 3.8 | i | i | i
O=C(CSc1ccccc1)N1CCC2(CC1)OCCO2 | i | i | i | i | i | i
CC(c1ccccc1F)n1cc(C(=O)Nc2ccc3nc[nH]c3c2)nn1 (stereo not drawn) | i | i | i | i | i | i
O=C(CCN1C(=O)COc2ccccc21)N1CCC2(CC1)OCCO2 | i | i | i | i | i | i
Cc1cc(OCC(=O)OC(C)C)c2c3c(c(=O)oc2c1)CCCC3 | i | i | i | i | i | i
CCOc1ccc(-c2cc(C(=O)N3CCC4(CC3)OCCO4)c3ccccc3n2)cc1 | nt | i | 5.2 | i | i | i
O=C(c1ccccc1)c1cn(CC(=O)N2CCOCC2)c2ccccc12 | i | i | i | i | i | i
COC(=O)c1cc(COc2cc(C)cc3oc(=O)c4c(c23)CCC4)c(C)o1 | i | i | i | i | i | i
CN1CCN(C(=O)COc2ccc3ccccc3c2Br)CC1 | i | i | i | i | i | i
O=C(Cn1c(=O)c(C(F)(F)F)nc2ccccc21)N1CCC2(CC1)OCCO2 | i | i | 2 | i | i | i
CC(C(=O)c1c[nH]c2ccccc12)N1CCc2ccccc2C1 (stereo not drawn) | i | i | i | i | i | i
